Assay outcomes as filed in PubChem BioAssay.
Mdm2-MdmX inh – disrupts the human Mdm2-MdmX interaction; SaOS-2 split-luciferase Mdm2/MdmX complementation, luminescence; inhibition, % at 8 µM; actives 3% (n = 330,000);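 active = inhibition of at least 50% at 8 µM in the primary screen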
Target sequence (O15151 whole entry, looked up): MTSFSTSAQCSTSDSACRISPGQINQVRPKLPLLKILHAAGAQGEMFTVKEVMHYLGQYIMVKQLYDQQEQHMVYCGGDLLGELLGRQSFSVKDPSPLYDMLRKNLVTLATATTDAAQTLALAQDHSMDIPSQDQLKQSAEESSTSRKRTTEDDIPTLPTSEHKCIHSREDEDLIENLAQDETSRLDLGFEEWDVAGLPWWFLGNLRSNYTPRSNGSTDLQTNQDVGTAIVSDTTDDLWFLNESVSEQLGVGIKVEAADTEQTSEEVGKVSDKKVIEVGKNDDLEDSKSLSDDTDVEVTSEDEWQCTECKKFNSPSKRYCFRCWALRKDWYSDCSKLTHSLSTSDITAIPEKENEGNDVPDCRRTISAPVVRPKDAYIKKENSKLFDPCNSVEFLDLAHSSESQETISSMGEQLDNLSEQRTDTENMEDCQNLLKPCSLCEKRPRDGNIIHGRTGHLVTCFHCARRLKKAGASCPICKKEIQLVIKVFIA
Target sequence (Q00987 whole entry, looked up): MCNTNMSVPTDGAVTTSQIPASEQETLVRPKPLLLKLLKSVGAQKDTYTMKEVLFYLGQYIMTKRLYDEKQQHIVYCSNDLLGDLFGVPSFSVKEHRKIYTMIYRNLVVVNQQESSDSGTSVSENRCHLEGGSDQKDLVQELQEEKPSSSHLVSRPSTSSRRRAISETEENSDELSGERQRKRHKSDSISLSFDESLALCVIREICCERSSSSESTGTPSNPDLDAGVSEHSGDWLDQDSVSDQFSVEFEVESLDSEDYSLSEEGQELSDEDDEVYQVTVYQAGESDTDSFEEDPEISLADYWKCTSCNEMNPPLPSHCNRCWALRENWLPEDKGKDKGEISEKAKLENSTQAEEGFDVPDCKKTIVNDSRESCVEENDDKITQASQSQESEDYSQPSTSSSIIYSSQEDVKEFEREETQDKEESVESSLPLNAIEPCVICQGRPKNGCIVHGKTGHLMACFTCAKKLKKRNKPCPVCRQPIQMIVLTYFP
NR3A LBD binder – modulators (binders) of human NR3A ligand-binding domain. Tm shift relative to glycine control, % at 25 µM. actives 2.5% (n = 340,000). NR3A LBD differential scanning fluorimetry, Tm shift; 0% = protein alone, 100% = glycine-bound protein;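 active = melting temperature shift of at least 10% of the positive control shift, at one fixed dose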
MPTP inh – blocks calcium-induced mitochondrial swelling; inhibition, % at 10 µM; isolated mouse mitochondria, Ca2+ swelling absorbance, 30 min; actives 1.4% (n = 360,000);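 active = inhibition of 50% or more, scaled per plate between neutral and stimulator controls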;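 note: 0% = DMSO wells given calcium and 100% = 1 mM EGTA wells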
Gli-Sufu antag – Gli-Sufu pathway antagonism; AID 588413; Sufu-KO-LIGHT fibroblasts, Gli luciferase reporter luminescence; inhibition, % at 5 µM; actives 0.74% (n = 340,000);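 active = inhibition above about 55%, limit read from the data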;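 note: 0% = DMSO-treated cells and 100% = wells with medium but no cells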
CSC inhib – blocks cancer stem cells; cancer stem cell-like cells viability, luminescence; inhibition, % at 7.5 µM; actives 1.1% (n = 300,000); in the data active = inhibition above about 75%; inconclusive = no clear call, values can overlap the other calls; tested in HMLE shEcad cells
Beta cell apopt – beta cell apoptosis inhibition. INS-1E cytokine-induced death, ATP luminescence, 48 h; percent of positive-control rescue, neutral wells zero. protection from apoptosis, % (no concentration beside the values). actives 0.8% (n = 300,000). AID 435005;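 active = Every replicate reaches about 75%, or at least half do and their mean reaches it too, limit read from the data; inconclusive = At least half of replicates reach the limit but their mean does not; inactive = Under half of replicates reach the limit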;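 note: 0% = cytokine-treated negative control wells and 100% = positive control rescue; higher means more ATP so stronger rescue from cytokine killing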
* hit, by the source's call; ? = inconclusive; / = not tested or not shown. Shown are actives, neighbours in structure and some others; about 6.6% of the full set was active somewhere.

SMILES | Mdm2-MdmX inh | NR3A LBD binder | MPTP inh | Gli-Sufu antag | CSC inhib | Beta cell apopt
COC(=O)c1cccc(NC(=O)c2ccccc2)c1 | -8 | -1 | 1 | -8 | 5 | -1
O=C(N/N=C/c1cccs1)c1cc(-c2ccncc2)nc2ccccc12 | / | -3 | 2 | 45 | 41 | -1
COc1cccc(CN2CCC(C(=O)N3CCN(c4ccccc4F)CC3)CC2)c1 | 3 | -3 | 7 | 23 | 8 | -16
Cc1ccc(S(=O)(=O)CCC(=O)OCC(=O)NCCc2ccccc2)cc1 | 9 | 15* | 1 | -5 | 6 | -6
O=C(COc1ncnc2c(Cl)cc(Cl)cc12)Nc1cc([N+](=O)[O-])ccc1Cl | 9 | 14* | 4 | 16 | 8 | 2
COc1cc(OC)cc(C(=O)NCCNc2nc3cc(C)cc(C)c3cc2C#N)c1 | 20 | -1 | 0 | -1 | 77* | 8
O=C(NCCCn1ccnc1)/C(=C\c1cccnc1)NC(=O)c1ccco1 | -18 | 7 | 0 | -3 | -11 | -1
C=CCN(C(C(=O)OC)C(C)C)S(=O)(=O)CCNCc1ccccc1 (stereo unspecified) | / | 1 | 0 | 0 | / | /
O=C(N/N=C/c1ccc(OC(=O)c2ccccc2Cl)cc1)c1cc(O)cc(O)c1 | -5 | 13* | -1 | -2 | 11 | -3
O=C(Nc1cccc(C2OCCCO2)c1)c1cccs1 | 18 | 21* | 0 | -4 | -7 | -9
O=C(CN1CCN(C(=O)c2ccco2)CC1)Nc1cc(S(=O)(=O)N2CCCC2)ccc1Cl | / | / | 0 | / | / | /
Cc1ccc(Cc2ccccc2C(=O)O)cc1 | / | -1 | -1 | 0 | / | /
CCOC(=O)CSc1ncc(-c2ccccc2)nn1 | -2 | 37* | -1 | 2 | -8 | -10
CN1CCc2c(sc(NC(=O)C3CCCCC3)c2C(N)=O)C1 | 1 | 0 | -1 | 4 | -8 | -3
O=C(c1cccc(Br)c1)N1CCCC1 | 2 | 13* | -2 | -5 | -13 | -7
COc1cccc(CN(C)C(=O)/C=C/c2ccc(S(=O)(=O)N3CCCCCC3)cc2)c1 | 23 | 24* | 0 | 7 | / | -1
CCOc1ccccc1C(=O)NC(C)CCc1ccccc1 (stereo unspecified) | 27 | 1 | 2 | 8 | 21 | -5
CN(c1ccccc1)S(=O)(=O)c1cccc(C(=O)OCC(=O)NCc2ccccc2)c1 | 10 | -1 | 0 | 6 | -15 | -2
Cc1cc(C)nc(NS(=O)(=O)c2ccc(NC(=O)c3cc(-c4ccccc4)nc4ccccc34)cc2)n1 | 22 | 19* | -3 | 16 | 11 | -3
CN(C(=O)c1cccc(NC(=O)Cc2ccc(NC(=O)C3CCN(C(=O)c4ccccc4)CC3)cc2)c1)C1CCCCC1 | / | -1 | -1 | -29 | / | /
CC1CCCCN1CCNC(=O)c1ccc2c(c1)N(Cc1ccccc1F)C(=O)c1ccccc1S2=O (stereo unspecified) | 33 | -4 | -1 | 27 | 24 | -2
O=c1/c(=C\c2cc([N+](=O)[O-])cc([N+](=O)[O-])c2O)sc2nc3ccccc3n12 | -9 | 31* | 32 | 5 | 12 | -9
C[N+]1(CCC(=O)c2ccccc2)CCCCC1 | -3 | 10* | 4 | -7 | -4 | -19
COc1ccc(C2=NOC(C(=O)Nc3ccc4c(c3)OCCO4)C2)c(OC)c1 (stereo unspecified) | 17 | -2 | 2 | -2 | -2 | -2
CCn1c(C)nc2cc(C(=O)N/N=C/c3cccc(O)c3O)ccc21 | 25 | 0 | 0 | 17 | -5 | 76*
SMILES | Mdm2-MdmX inh | NR3A LBD binder | MPTP inh | Gli-Sufu antag | CSC inhib | Beta cell apopt
COc1ccc(Cl)cc1C(=O)Nc1ccncc1 | 34 | 1 | -1 | -11 | -4 | /
Cc1cc(=O)oc2cc(NS(=O)(=O)c3ccccc3)ccc12 | 26 | -1 | 1 | 4 | 25 | -3
COc1cc2c(-c3ccc(O)cc3)nc3c(c(C)nn3-c3ccccc3)c2cc1OC | / | 28* | 4 | 22 | 88* | 53
Cc1cccc(OCC(=O)Nc2ccc(S(=O)(=O)N3CCCC3)cc2)c1 | -7 | -8 | -2 | -13 | 0 | -1
Cc1ccc(-n2ncc(-c3nn[nH]n3)c2N)cc1 | -2 | -1 | -1 | 1 | -2 | -2
COc1cccc(CN2CCC(C(=O)N3CCN(Cc4ccc5c(c4)OCO5)CC3)CC2)c1 | 14 | 13* | 2 | 31 | -4 | 0
COc1ccc(/C=N/n2cnc3c(sc(=S)n3-c3ccccc3)c2=O)cc1 | -26 | 16* | 1 | 16 | -2 | -4
O=C(NCc1ccccc1Cl)c1cnccc1C(F)(F)F | -8 | 12* | -2 | 9 | 2 | -1
CN(Cc1ccccc1)C(=O)c1cccc(NC(=O)Cc2ccc(NC(=O)C3CCN(C(=O)c4ccccc4)CC3)cc2)c1 | / | 1 | 0 | -5 | / | /
COc1ccc2c(CC(=O)OCC(=O)c3ccc(F)cc3)coc2c1 | -5 | 19* | -2 | -6 | 8 | -1
Cn1nc(-c2ccccc2)nc1-c1ccccc1 | -29 | -3 | 1 | -51 | -7 | -9
COc1cccc(C(=O)Nc2nc3ccccc3s2)c1 | -239 | 3 | 0 | -101 | 3 | /
O=C(Nc1cccc(Br)c1)c1ccn[nH]1 | -14 | 27* | 8 | -27 | -3 | 4
O=C(Cn1cnc([N+](=O)[O-])c1)c1ccc(Cl)cc1 | 33 | 1 | -1 | 24 | -1 | -1
COc1ccccc1Nc1nc(-c2sc(NC(=O)c3ccco3)nc2C)cs1 | 13 | 0 | 0 | 0 | 34 | 7
CC1CC(C)CN(C(=O)CNC(=O)c2ccc3ccccc3c2)C1 (stereo unspecified) | 22 | 92* | 0 | 3 | 6 | 1
O=C(c1ccc(COc2ccc(Br)cc2)o1)N1N=C(C(F)F)CC1(O)C(F)F (stereo unspecified) | 8 | 19* | 49 | -8 | -21 | 3
O=S(=O)(c1cccc(C(F)(F)F)c1)N1CCC(c2nc3ccccc3[nH]2)CC1 | 18 | 9 | 0 | -1 | / | 19
Cc1cc(CN2CCC(n3nccc3NC(=O)c3ccccc3C)CC2)n[nH]1 | 9 | 0 | -1 | -3 | 0 | -1
C/C(=N\NC(=O)c1nnn(-c2nonc2N)c1CN(C)c1ccccc1)c1ccccn1 | / | -10 | -2 | 78* | 105* | 86*
CC(C)Oc1ccc(S(=O)(=O)N2CCOCC2)cc1NC(=O)Cc1cccs1 | 31 | 0 | 1 | 2 | -10 | -2
O=C(O)c1ccc2c(c1)C(=O)N(c1ccc(Nc3ccccc3)cc1)C2=O | 5 | 0 | 1 | 3 | -14 | -8
